The panel holds about 83,000 compounds, 20% with a hit somewhere; the sample as a whole holds those more often.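 The test compound was applied at a single concentration to cells in 96-well plates for 48 hours, and percent growth was recorded.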 A number with no mark means an inactive call. Active and inactive are the calls of the source. The calls were made as follows: active = growth percent below 10; inactive = the rest.
Legend:
Assay in all cases: NCI-60 one-dose screen, 48 h (100 = growth as untreated, 0 = no growth, -100 = all killed)
Settings in all cases: 10 µM unless noted
NCI-H23 lung = system: NCI-H23 lung
NCI-H226 lung = system: NCI-H226 lung
NCI-H322M lung = system: NCI-H322M lung
HOP-62 NSCLC = system: HOP-62 NSCLC
NCI-H460 lung = system: NCI-H460 lung
HOP-92 NSCLC = system: HOP-92 NSCLC
NCI-H522 lung = system: NCI-H522 lung
A549/ATCC NSCLC = system: A549/ATCC NSCLC
786-0 renal = system: 786-0 renal
COLO 205 colon = system: COLO 205 colon

SMILES	growth (NCI-H23 lung)	growth (NCI-H226 lung)	growth (NCI-H322M lung)	growth (HOP-62 NSCLC)	growth (NCI-H460 lung)	growth (HOP-92 NSCLC)	growth (NCI-H522 lung)	growth (A549/ATCC NSCLC)	growth (786-0 renal)	growth (COLO 205 colon)
CCOC(=O)c1c(C)nc2c(c1N)C(=O)C(=O)N2Cc1ccc(C(F)(F)F)cc1	69.8%	73.2%	97.3%	60.5%	93.7%	50.3%	31%	84.3%	33.9%	101%
C=C(C)[C@@H]1CC[C@]2(C(=O)N3CCN(C)CC3)CC[C@]3(C)[C@H](CC[C@@H]4[C@@]5(C)CCC(=O)C(C)(C)[C@@H]5CC[C@]43C)[C@@H]12	89.9%	88.5%	91.5%	86.4%	21%	52.8%	85.1%	85.1%	71.1%	72.4%
CC(=O)c1c(-c2ccc(OC(F)(F)F)cc2)nc2ccccn12	95.4%	91%	90.4%	88.9%	103%	91%	51.5%	62.8%	99%	95.8%
Cc1cn(-c2cc(C(=O)Nc3cccc(C#Cc4cccc5[nH]nc(N)c45)c3)cc(C(F)(F)F)c2)cn1	44.1%	33.1%	68.4%	45.1%	40.6%	26.4%	51.7%	63.2%	66.7%	13.8%
NC(=O)CN1CCN(c2ccccc2Cl)CC1	99.7%	102%	94.3%	104%	111%	103%	92.3%	111%	91.6%	110%
COc1ccc2c(/C=C3/C(=O)NC(=S)NC3C)cc(=O)oc2c1 (stereo not given)	98.9%	96.7%	93.1%	92.8%	105%	93%	82.3%	88.9%	95.8%	101%
O=C(Nc1nc2ccc(S(=O)(=O)Nc3ccc(C4(C(F)(F)F)CC4)cc3)cc2[nH]1)c1cnccn1	43.6%	54.1%	46.6%	51.5%	8.38% (active)	39.3%	26.9%	35.1%	33.9%	35.1%
COC(=O)N[C@H]1CCc2cc(OC)c(OC)c(OC)c2-c2ccc(SC)c(=O)cc21	23.3%	-3.52% (active)	29.8%	23.4%	2.04% (active)	15.2%	-17.9% (active)	13.6%	14.1%	-18.6% (active)
Cc1ccc(C2CC(c3cccc(Nc4ccncc4)c3)=NN2c2ccc(Cl)cc2)cc1 (stereo not given)	-83.2% (active)	-38.8% (active)	-99.7% (active)	-65.9% (active)	-76.1% (active)	-90.3% (active)	-71.2% (active)	-34.5% (active)	-88.4% (active)	-66.3% (active)
CC1(C)CN(Cc2ccccc2)CCN1Cc1ccccc1	104%	95%	103%	108%	106%	96.3%	91.8%	89.5%	99.6%	112%
CC1=NNC(=O)C1CCC(=O)N/N=C(\C)c1ccc2ccccc2c1 (stereo not given)	104%	99.6%	122%	115%	108%	94.4%	96.1%	95.3%	103%	167%
Nc1c(Cl)cc([N+](=O)[O-])cc1Br	93%	93.7%	103%	109%	114%	74.8%	88.1%	99.6%	87.8%	118%
CCn1cc(C2NC(=O)c3ccccc3N2)c2cccc(C)c21 (stereo not given)	30.1%	57.2%	36.7%	31.6%	1.6% (active)	80.5%	-39.8% (active)	18.4%	39.4%	-17.3% (active)
CC(c1ccccc1)n1ccnc1CO (stereo not given)	96.5%	100%	101%	105%	104%	66.5%	98.8%	109%	105%	106%
O=S(=O)(c1ccc(N/N=C\c2ccccc2)cc1)c1ccc(N/N=C/c2ccccc2)cc1	43.6%	83.3%	80%	46.6%	40.4%	8.56% (active)	60%	60%	83.4%	88.9%
Clc1ccc2c(c1)c(-c1ccccc1)nc1nncn12	98.6%	114%	114%	105%	117%	119%	93.1%	106%	94.2%	115%
CC(=O)c1c(C)[nH]c(-c2nc3ccc(N4CCN(C)CC4)cc3[nH]2)c1-c1ccccc1	53%	55.2%	41.6%	33.3%	52.3%	29.8%	25.4%	38.1%	85.9%	16.1%
COc1cc(CNC(=O)CCCCC[P+](c2ccccc2)(c2ccccc2)c2ccccc2)c(OC)c2c1OCO2	66.9%	88.3%	96.8%	90.1%	78.6%	23.5%	52.9%	87.8%	96.3%	45.8%
COc1ccccc1/C=C1\COc2ccc(-c3ccccc3)cc2C1=O	68%	88.4%	80%	-55.3% (active)	12.2%	49.3%	51.9%	37.8%	-49.2% (active)	9.86% (active)
Fc1ccc(C2CC(c3cccc(Nc4ccncc4)c3)=NN2c2cc(Cl)cc(Cl)c2)cc1 (stereo not given)	80.2%	90.5%	73%	44.4%	-75.5% (active)	58.3%	73%	29.1%	102%	-54.5% (active)
CN1CCN(c2c(F)cc(NC3=C(Cl)C(=O)c4ncccc4C3=O)cc2F)CC1	82.8%	97.1%	108%	111%	107%	41%	-9.58% (active)	109%	101%	64.7%
CCC(=O)c1ccc(O)c(OC)c1	96.1%	72.4%	106%	104%	104%	82.6%	88.2%	86.5%	4.29% (active)	120%
O=C1Nc2c(ccc(Cl)c2Cl)/C1=C/c1ccc(F)cc1	87.2%	84.8%	93.9%	89.3%	97.8%	42.1%	76.4%	41.1%	76.7%	97.7%
COc1ccc(/C=N/C2=C(C#N)C(c3ccccc3[N+](=O)[O-])c3ccc4ccccc4c3O2)cc1 (stereo not given)	79%	70.4%	90.6%	103%	91.4%	97.1%	88.1%	99.8%	101%	104%
O=S(=O)(NCCNc1nccc(-c2c(-c3ccc(F)c(O)c3)nc3sccn23)n1)c1ccccc1	72.2%	99.8%	96.1%	98.9%	75.3%	63.9%	59.3%	81.8%	113%	33.9%
CC(C)(C)OC(=O)N1C/C(=C\c2ccoc2)C(=O)/C(=C/c2ccoc2)C1	99.1%	98.3%	87.7%	93.9%	107%	100%	78.8%	102%	93.8%	109%
CCOC(=O)N1CCN(CCCCl)CC1	103%	102%	101%	109%	105%	95%	95.4%	94.8%	98.4%	113%
